# ± gives the standard deviation of the averaged measurements. Over roughly 33,000 sequences, “E-score (rank enrichment, -0.5 to 0.5)” has its median near -0.0043; the highest 2% begin near 0.24. The sample as a whole holds a higher share of the highest values than the screen did.
# Tested on: 2Sp-muMax20 (muMax20 with two 2,6-bis(methyl)pyridine Cys staples)
# Experiment: PBM 8-mer E-score (E-score (rank enrichment, -0.5 to 0.5)); higher = stronger preferential binding
# Protocol: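 Protein binding microarray (universal PBM chip covering all 10-mers in fixed probe flanks) with chemically synthesized human Max(13-93) bHLH-LZ analogs (not full-length Max) bearing noncanonical residues (hArg, Tha, Aib, Nle at 65) and aromatic Cys staples. Read-out per 8-mer (and its reverse complement): E-score (rank-based enrichment, -0.5 to 0.5) and Z-score of median probe intensity.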
row,Sequence,PBM 8-mer E-score
1,AATGTGAA,0.154 ± 0.12
2,ATCACTTC,0.0342 ± 0.00049
3,TACCTCGA,-0.079 ± 0.12
4,ACGCATGG,0.13 ± 0.026
5,GTGCCCAC,-0.0178 ± 0.036
6,AATGCATT,0.356 ± 0.017
7,TGCATTAA,0.285 ± 0.014
8,CGTAACGA,0.0392 ± 0.11
9,GTTTCAAA,0.073 ± 0.063
10,CCCGTCCA,-0.241 ± 0.017
11,CACATATG,0.112 ± 0.013
12,ACGTGATG,0.244 ± 0.0044
13,CAATAATG,0.0692 ± 0.049
14,CCGCGCGA,-0.0339 ± 0.029
15,ACCACGTG,0.436 ± 0.012
16,CATAAAAA,0.17 ± 0.062
17,GCATAAGA,0.0752 ± 0.0016
18,GGCGAGAC,-0.0185 ± 0.036
19,AGTAGGGG,0.24 ± 0.072
20,CTTTTCAC,0.287 ± 0.021
21,AGTTCCCC,-0.0334 ± 0.025
22,AACACATG,0.224 ± 0.05
23,CGCCCCAC,0.303 ± 0.0035
24,GAGGGCAA,0.00807 ± 0.048
25,CAGAAAAC,0.0606 ± 0.042

row,Sequence,PBM 8-mer E-score
1,CTCACGCA,0.12 ± 0.049
2,AGGGTGGC,0.0126 ± 0.068
3,CACGATCG,-0.0926 ± 0.084
4,TACGTAAA,0.183 ± 0.046
5,TCGCGCGA,0.265 ± 0.11
6,GATTCCCA,0.0167 ± 0.092
7,ATGGTGCG,-0.0695 ± 0.038
8,AGCGCGCC,0.123 ± 0.087
9,AGTTGAAA,-0.0343 ± 0.15
10,AGACCCCC,-0.388 ± 0.063
11,CGTATACC,-0.132 ± 0.077
12,CTGTATAA,0.19 ± 0.035
13,AATGTTGA,-0.0129 ± 0.047
14,ACCCCAAG,0.167 ± 0.067
15,CATTATAA,0.246 ± 0.1
16,AATGCGTC,-0.0127 ± 0.03
17,CAAAGAGG,0.00199 ± 0.021
18,CCCGGCGC,-0.17 ± 0.023
19,ATAATATG,0.185 ± 0.062
20,AACCCACC,0.267 ± 0.025
21,ACCGTGGC,-0.207 ± 0.036
22,ATATAAAT,0.251 ± 0.037
23,ATTCATTC,0.305 ± 0.013
24,CGAGCGAA,0.0234 ± 0.064
25,CGGTATCA,-0.1599 ± 0.00081

row,Sequence,PBM 8-mer E-score
1,TTAAATAA,0.171 ± 0.051
2,ACGAAGAA,0.16 ± 0.06
3,CACGATAA,0.0394 ± 0.0045
4,CATTATAG,0.0091 ± 0.076
5,ACACATAG,-0.0161 ± 0.023
6,TAAGATAA,0.0454 ± 0.027
7,GTTTTATA,0.168 ± 0.13
8,CGCCTAGA,-0.246 ± 0.079
9,CACATTAG,0.00777 ± 0.035
10,TAACATTA,0.114 ± 0.082
11,GGTACAAA,0.0427 ± 0.053
12,ATATGGAG,0.127 ± 0.014
13,TCGCCCAA,0.0937 ± 0.081
14,ATAACAAG,0.221 ± 0.044
15,AAAATTCC,0.0483 ± 0.056
16,GGATAAAA,0.0526 ± 0.098
17,AATATTGG,0.0895 ± 0.038
18,GCATATTA,0.153 ± 0.0097
19,AGTAACAG,0.09 ± 0.031
20,AAATATGG,0.18 ± 0.0044
21,CCTATCCC,0.0952 ± 0.097
22,ATTCGTTG,-0.0514 ± 0.066
23,ATCGGGAA,-0.0836 ± 0.067
24,ATGTGATA,0.288 ± 0.051
25,TGACACCA,-0.0859 ± 0.034

row,Sequence,PBM 8-mer E-score
1,CTCGGTGC,-0.163 ± 0.12
2,ATCACGCG,0.247 ± 0.015
3,CAAAGCGC,-0.0804 ± 0.097
4,CCCCTCCA,0.236 ± 0.033
5,ATCGGCCG,-0.187 ± 0.13
6,AAAGCTAT,0.0921 ± 0.032
7,TTGTACAA,0.331 ± 0.11
8,AAGCTGCT,-0.0983 ± 0.048
9,GTAATTGA,0.0816 ± 0.034
10,ATTGCAAC,0.0277 ± 0.07
11,ATTAATAC,0.256 ± 0.1
12,TATAATCA,0.248 ± 0.026
13,AAATAAAA,0.175 ± 0.059
14,GGGCGGGA,0.302 ± 0.009
15,AAAAATAA,0.0898 ± 0.087
16,GAAAGATA,0.0861 ± 0.022
17,ACGCGCGT,0.397 ± 0.0075
18,TCGGTTAA,-0.144 ± 0.038
19,AACAGGAA,-0.0894 ± 0.071
20,AATATGTG,0.191 ± 0.037
21,ACCGGCAT,-0.121 ± 0.029
22,GTGGGGAA,0.277 ± 0.027
23,TATTATAA,0.244 ± 0.079
24,ACATGTGG,0.364 ± 0.031
25,AGAAACAA,0.23 ± 0.034

row,Sequence,PBM 8-mer E-score
1,AGTGTGTA,0.0578 ± 0.047
2,TATAAAAA,0.307 ± 0.015
3,AAGACCCA,0.0969 ± 0.13
4,GATTCACA,0.0451 ± 0.093
5,AGGAGGGA,0.000855 ± 0.036
6,ATATTACA,0.157 ± 0.058
7,ACTCCCCA,0.282 ± 0.067
8,GACTTCAA,0.0921 ± 0.077
9,ACCCACGC,0.138 ± 0.023
10,ACATTCGG,-0.0311 ± 0.13
11,CCTCTTAG,-0.00532 ± 0.11
12,CCCCACAC,0.229 ± 0.021
13,ATATTGCC,0.238 ± 0.0041
14,CCACACAA,0.0212 ± 0.012
15,AGCTTTTA,0.0891 ± 0.031
16,GAACGGTA,-0.0592 ± 0.0044
17,CAAGGAGA,-0.133 ± 0.073
18,GAAACATA,0.254 ± 0.015
19,GTTATATA,0.264 ± 0.022
20,ACACGTAT,0.178 ± 0.052
21,CTACCCCC,-0.195 ± 0.12
22,CGAGAAAA,-0.0823 ± 0.086
23,ATGTGTTG,0.254 ± 0.023
24,GATAACTA,0.245 ± 0.029
25,AACGTGAC,0.147 ± 0.045

row,Sequence,PBM 8-mer E-score
1,ATAAGGTC,0.238 ± 0.051
2,CGCGGTCA,-0.174 ± 0.092
3,AAGACAGG,-0.106 ± 0.025
4,ATAGACTC,0.154 ± 0.021
5,ACTATATC,0.302 ± 0.055
6,TTCCCCAA,0.173 ± 0.06
7,AATTGGGT,0.2483 ± 0.0021
8,TAACGAAA,0.0771 ± 0.12
9,TAATATGA,0.135 ± 0.072
10,GCGTGTTA,0.103 ± 0.02
11,AACAAATA,0.212 ± 0.063
12,ATATTAGG,0.297 ± 0.029
13,ACACAATA,0.247 ± 0.029
14,CCTCCCAA,0.0742 ± 0.037
15,CCAGAGAC,-0.05 ± 0.076
16,CCCCCAAA,-0.195 ± 0.075
17,AGTATATC,-0.0248 ± 0.067
18,CGCATGCA,0.161 ± 0.026
19,AGTTGGTC,-0.13 ± 0.083
20,GTATCATA,0.255 ± 0.024
21,AAAGATAA,0.218 ± 0.028
22,CTCTCTCC,-0.18 ± 0.14
23,CCAAACGA,-0.105 ± 0.068
24,AACCCATG,0.139 ± 0.032
25,CTATTTTA,0.224 ± 0.026

row,Sequence,PBM 8-mer E-score
1,GATGGGTA,0.249 ± 0.014
2,CATGCATA,0.207 ± 0.0092
3,CTCAACTC,0.0172 ± 0.017
4,CTCTATCA,-0.0317 ± 0.017
5,AATTATCC,0.0373 ± 0.0027
6,GTAAATAC,0.0558 ± 0.018
7,CAATATTA,0.19 ± 0.058
8,CTAACTAA,0.0344 ± 0.032
9,AGCACGCA,0.00395 ± 0.075
10,ACCCCAGG,-0.135 ± 0.03
11,GGAGGGAA,-0.0234 ± 0.062
12,ATGTTTGA,0.176 ± 0.031
13,CACGTGAC,0.406 ± 0.011
14,AGCCCGTA,-0.23 ± 0.063
15,CGCCCAAA,0.0607 ± 0.014
16,ACGGGTGC,-0.0393 ± 0.032
17,CCATTATC,0.157 ± 0.04
18,AGTGGGTA,0.166 ± 0.0072
19,CACTCAAG,0.0104 ± 0.039
20,ATTTGTTA,0.228 ± 0.064
21,AACGCCCT,-0.0766 ± 0.052
22,ACTTAGCC,-0.0201 ± 0.091

# Reference: the supplement of paper PMC12636033
